Measurements taken from PubChem BioAssay (NCATS).
Records with an inconclusive call do not appear. Entries that show only a call come without a potency. Calls of active or inactive are those of the source. Unless noted, calls come from the whole dose curve; as a rule, active = well fitted curve in the direction sought with a large enough effect; inconclusive = small, poorly fitted or top-dose-only effect, or another doubt; inactive = no such curve, though single readings can be large; an effect the other way counts as inactive or inconclusive.

Experiments:
[1] = molecular target: Glucocorticoid receptor (Homo sapiens) (UniProt P04150); assay: GR-GFP Redistribution (AID 450;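 active = compounds whose dose series gives a full or clear partial fitted curve of increased nuclear translocation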; note: potency is the fitted concentration of half-maximal effect); conditions: U2OS GR-GFP nuclear translocation, laser cytometry, 2 h
Glucocorticoid receptor (Homo sapiens), sequence (P04150 whole entry, looked up, the tested form may be a part): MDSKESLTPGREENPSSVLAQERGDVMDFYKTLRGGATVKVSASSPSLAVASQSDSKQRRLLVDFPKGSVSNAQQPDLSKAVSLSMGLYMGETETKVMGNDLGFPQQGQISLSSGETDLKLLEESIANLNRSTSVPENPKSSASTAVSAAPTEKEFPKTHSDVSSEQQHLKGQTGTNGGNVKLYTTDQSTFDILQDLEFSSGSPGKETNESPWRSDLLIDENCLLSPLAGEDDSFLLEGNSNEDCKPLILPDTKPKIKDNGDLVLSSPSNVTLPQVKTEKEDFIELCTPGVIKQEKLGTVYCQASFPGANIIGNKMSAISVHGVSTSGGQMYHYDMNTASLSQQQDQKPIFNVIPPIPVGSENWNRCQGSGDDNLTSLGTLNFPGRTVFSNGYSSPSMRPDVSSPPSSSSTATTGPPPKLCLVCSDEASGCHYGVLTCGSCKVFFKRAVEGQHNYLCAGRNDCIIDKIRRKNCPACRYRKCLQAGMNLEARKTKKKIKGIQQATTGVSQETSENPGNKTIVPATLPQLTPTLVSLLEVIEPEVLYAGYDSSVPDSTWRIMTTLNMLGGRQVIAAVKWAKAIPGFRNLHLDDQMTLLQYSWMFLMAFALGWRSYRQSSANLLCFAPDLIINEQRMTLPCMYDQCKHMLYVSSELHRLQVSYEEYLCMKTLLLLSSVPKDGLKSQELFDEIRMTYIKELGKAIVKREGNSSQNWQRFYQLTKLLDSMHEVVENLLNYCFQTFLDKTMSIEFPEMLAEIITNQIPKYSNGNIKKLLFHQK

[2] = molecular target: Glucocorticoid receptor (Homo sapiens) (UniProt P04150); assay: GR-EFC Redistribution (AID 451; calls by dose curve; note: potency is the fitted concentration of half-maximal effect); conditions: CHO-K1 GR-EFC translocation, beta-gal luminescence, 2 h
Outline: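 CHO-K1 cells expressing nuclear EA and GR-ED fragments of b-gal; compounds titrated up to 46 uM final, 2 h at 37 C. GR nuclear translocation read as complemented b-gal luminescence after 1 h RT detection.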

[3] = Confirmation and Secondary Assay for Modulators of Hemoglobin Beta Chain Splicing at IVS2 654 locus (AID 910); conditions: HeLa EGFP-654 splicing reporter, GFP fluorescence, 48 h; series mostly up to 46.1 µM;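 note: HeLa cells stably carrying EGFP split by mutant beta-globin IVS2-654 intron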
Outline: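 HeLa cells stably expressing EGFP interrupted by β-globin IVS2-654 intron, seeded overnight in Opti-MEM/2% FCS, then treated 2 days at 37 °C. Restored splicing read as total peak GFP intensity per well by laser scanning cytometry (488 nm excitation, 500–520 nm emission); 500 nM antisense PNA as control.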

[4] = Confirmation and Secondary Assay for Modulators of Hemoglobin Beta Chain Splicing at IVS2 705 locus (AID 930); conditions: HeLa EGFP-705 splicing reporter, GFP fluorescence, 48 h; series mostly up to 46.1 µM;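 note: HeLa cells stably expressing the EGFP-705 splicing reporter; GFP fluorescence per well restored by corrected splicing of the IVS2-705 intron in EGFP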
Outline: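 Splice-correction reporter: EGFP cDNA split by beta-globin intron 2 bearing the 705 mutation, stably in HeLa. Compound incubation 2 days, 37C; fluorescent objects 5-250 µm summed per well.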

[5] = qHTS Assay for Lipid Storage Modulators (AID 1519; calls by dose curve); conditions: Drosophila S3 cells, BODIPY lipid droplet/cell ratio, laser cytometry, cells loaded with oleic acid
Outline: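 Cells seeded at 5,000 per well were treated with compounds over a concentration series and loaded with oleic acid (400 uM, as added). Lipid droplet fluorescence (488 nm excitation, 500-530 nm channel) was read by laser-scanning cytometry and normalized to 20 uM Triacsin C.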

[6] = molecular target: Ubiquitin carboxyl-terminal hydrolase 1 (Homo sapiens) (UniProt O94782); assay: Inhibitors of USP1/UAF1: Pilot qHTS (AID 504865); conditions: purified USP1/UAF1, Ub-rhodamine cleavage fluorescence; series mostly up to 114 µM;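 note: rhodamine fluorescence freed from ubiquitin-rhodamine substrate followed over time; top concentration of the series differs between compounds; nearly all actives have a fitted effect of over 35% in size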
Ubiquitin carboxyl-terminal hydrolase 1 (Homo sapiens), sequence (O94782 whole entry, looked up): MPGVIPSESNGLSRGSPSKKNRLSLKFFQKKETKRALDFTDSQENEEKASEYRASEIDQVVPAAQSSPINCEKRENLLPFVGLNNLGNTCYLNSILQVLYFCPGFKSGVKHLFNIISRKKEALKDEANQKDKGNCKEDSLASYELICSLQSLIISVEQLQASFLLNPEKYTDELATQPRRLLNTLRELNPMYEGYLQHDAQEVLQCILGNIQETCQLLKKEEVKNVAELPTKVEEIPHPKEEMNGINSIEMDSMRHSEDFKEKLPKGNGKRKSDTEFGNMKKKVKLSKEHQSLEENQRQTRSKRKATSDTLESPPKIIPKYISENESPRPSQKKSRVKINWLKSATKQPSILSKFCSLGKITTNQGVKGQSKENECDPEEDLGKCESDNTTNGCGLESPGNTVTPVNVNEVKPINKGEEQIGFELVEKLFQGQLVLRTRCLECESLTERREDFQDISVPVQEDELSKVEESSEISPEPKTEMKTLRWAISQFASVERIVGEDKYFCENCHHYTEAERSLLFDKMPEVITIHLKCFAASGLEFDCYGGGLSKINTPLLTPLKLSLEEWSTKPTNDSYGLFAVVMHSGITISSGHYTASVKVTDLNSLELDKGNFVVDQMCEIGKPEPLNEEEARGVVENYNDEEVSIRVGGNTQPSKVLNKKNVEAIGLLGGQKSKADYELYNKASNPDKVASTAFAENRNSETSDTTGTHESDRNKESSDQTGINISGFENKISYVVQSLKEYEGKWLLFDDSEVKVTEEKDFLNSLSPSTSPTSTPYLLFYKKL
Outline: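 Enzyme-free wells gave the negative control, while test wells held 1nM USP1/UAF1 preincubated with compound for 15 min at room temperature. Ub-Rho at 150nM final started the reaction, and fluorescence at 480/540 nm was recorded kinetically.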

[7] = molecular target: DNA dC->dU-editing enzyme APOBEC-3G (Homo sapiens) (UniProt Q9HC16); assay: qHTS for inhibitors of Vif-A3G interactions: Validation (AID 588379); conditions: Vif-A3G protein interaction assay; series mostly up to 46.1 µM
DNA dC->dU-editing enzyme APOBEC-3G (Homo sapiens), sequence (Q9HC16 whole entry, looked up): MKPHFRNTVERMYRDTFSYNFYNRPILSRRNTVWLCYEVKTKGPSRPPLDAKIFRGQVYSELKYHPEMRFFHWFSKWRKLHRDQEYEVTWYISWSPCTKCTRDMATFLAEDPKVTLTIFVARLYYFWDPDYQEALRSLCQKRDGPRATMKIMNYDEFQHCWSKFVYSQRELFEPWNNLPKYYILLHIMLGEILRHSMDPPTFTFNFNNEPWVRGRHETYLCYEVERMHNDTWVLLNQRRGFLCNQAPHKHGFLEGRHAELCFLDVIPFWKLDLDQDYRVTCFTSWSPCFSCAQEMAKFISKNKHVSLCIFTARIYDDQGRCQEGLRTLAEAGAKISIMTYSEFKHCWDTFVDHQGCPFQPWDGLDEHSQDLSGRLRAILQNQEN
Outline: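 HeLa cells stably expressing Vif and A3G-eYFP, 700 cells/well, incubated overnight at 37 deg C, then exposed to compound overnight at 37 deg C. Inhibition of Vif-mediated degradation read as increased yellow fluorescence (Ex 488/Em 500-530) by laser-scanning cytometry.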

[8] = Primary qHTS for small molecule stabilizers of the endoplasmic reticulum resident proteome: Secreted ER Calcium Modulated Protein (SERCaMP) assay (AID 1508630); conditions: SH-SY5Y GLuc-SERCaMP (Gaussia luciferase released on ER calcium loss) secretion, thapsigargin, luminescence; series mostly up to 38.4 µM
Outline: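 GLuc-SERCaMP-expressing SH-SY5Y cells, pretreated 16 h with compound, are challenged with thapsigargin to empty ER calcium stores; after 4 h, coelenterazine is added directly to the medium and luminescence is imaged.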

In the case of `Cc1ccc(C[N+](C)(C)C)o1`, the Potency [1] is reported as > 46 µM (inactive), the Potency [2] is reported as > 46 µM (inactive) and the Potency [3] is reported as “inactive”. For the same compound, the outcome [4] was “inactive”, the activity change, negative = inhibition ([5]; at 57.5 µM (top of the series)) was 4.98% (inactive) and the max response ([5]; measured here: cell count channel max response) was 20.9%. For the same compound, the max response ([5]; measured here: lipid channel max response) was 30.2%, the Potency [6] was “inactive” and the Potency [7] was “inactive”. The Potency [8] was “inactive”.
